Data as given in PubChem BioAssay.
Active and inactive are the calls of the source.

Legend:
Albumin (Bos taurus) = Albumin (Bos taurus) (UniProt P02769); assay: bovine serum albumin binders on microarray, profiling panel, artefact control for SMM control protein annotation, biochemical, small-molecule microarray, Alexa647 label, 635/667 nm fluorescence (AID 1118); settings: BSA-A647 binding, fluorescence 635 nm, higher = more signal;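 further: score merges 667 nm emission intensity and signal-to-noise per printed compound spot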
Chain of Albumin (Bos taurus) (P02769 whole entry, looked up): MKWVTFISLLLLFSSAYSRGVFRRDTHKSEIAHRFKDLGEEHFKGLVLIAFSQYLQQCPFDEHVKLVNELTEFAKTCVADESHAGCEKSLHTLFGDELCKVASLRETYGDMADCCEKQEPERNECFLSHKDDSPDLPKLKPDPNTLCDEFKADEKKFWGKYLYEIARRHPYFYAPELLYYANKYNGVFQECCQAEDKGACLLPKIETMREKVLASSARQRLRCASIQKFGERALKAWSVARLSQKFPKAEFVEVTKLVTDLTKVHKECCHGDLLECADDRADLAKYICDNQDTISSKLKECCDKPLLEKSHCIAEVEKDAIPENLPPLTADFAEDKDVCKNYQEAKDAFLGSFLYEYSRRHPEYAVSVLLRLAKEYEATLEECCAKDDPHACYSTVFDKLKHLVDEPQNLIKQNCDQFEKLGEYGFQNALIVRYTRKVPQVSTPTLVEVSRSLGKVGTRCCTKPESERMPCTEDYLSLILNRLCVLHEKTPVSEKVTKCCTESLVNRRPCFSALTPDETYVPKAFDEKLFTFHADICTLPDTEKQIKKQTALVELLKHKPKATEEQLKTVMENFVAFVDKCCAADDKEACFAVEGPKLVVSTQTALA

[1] = small-molecule microarray binders of probe aXIP, primary screen, biochemical, NeuroSMM set, 635/667 nm fluorescence (AID 1119); settings: higher = more signal, called active from +8 up or from −8 down;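 further: probe is the protein aXip251-270 applied at 1 µg/mL to compound-printed slides; binding of probe to printed compounds measured as 667 nm fluorescence plus signal to noise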
[2] = small-molecule binders of probe aNOTCH3, primary screen, biochemical, small-molecule microarray, 635/667 nm fluorescence (AID 1120); settings: higher = more signal;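 further: probe is a biotin-tagged antibody raised against NOTCH3 rather than NOTCH3 protein; score merges spot fluorescence near 667 nm with spot signal to noise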
[3] = small-molecule binders of probe aNOTCH2, primary screen, biochemical, small-molecule microarray, 635/667 nm fluorescence (AID 1121); settings: higher = more signal;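 further: score merges feature fluorescence read at 667 nm with its signal to noise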
[4] = biological target: Carbonic anhydrase 2 (Homo sapiens) (UniProt P00918); assay: CAII small-molecule binders, profiling panel, biochemical, small-molecule microarray, Alexa647-labelled CAII (AID 1122); settings: CAII-A647 binding fluorescence, higher = more signal
[5] = COS7 lysate on small-molecule microarray, probe aHis, 635 nm (AID 1123); settings: COS7 cell lysate, fluorescence, higher = more signal;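 further: z-score combines 667nm fluorescence intensity with signal-to-noise per printed compound spot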
[6] = compound binding in COS7 lysate, probe aLAP1, primary screen, cell lysate, small-molecule microarray (AID 1124); settings: probe aLAP1, fluorescence, higher = more signal;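 further: lysate comes from COS7 cells expressing LAP1 and is applied at 0.3 µg/mL; score merges spot fluorescence near 667 nm with signal-to-noise over triplicate slides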
Sam68 (KHDRBS1) = assay: Sam68 small-molecule binders, primary screen, biochemical, small-molecule microarray, 635 nm fluorescence (AID 1125); settings: small-molecule microarray binding, higher = more signal;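 further: score merges 667 nm channel intensity with signal to noise over triplicate slides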
[7] = system: Chordin-like protein 2 (CHRDL2); assay: CHRDL2 small-molecule binders, primary screen, biochemical, small-molecule microarray, 635 nm fluorescence (AID 1126); settings: small-molecule microarray binding, fluorescence 635 nm; higher = more signal;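 further: printed compound slides probed with Chrdl2 protein at 4 µg/mL for 1 h at 4 C; score merges 667 nm emission intensity with signal to noise over three replicate slides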
[8] = biological target: Concanavalin-A (Canavalia ensiformis) (UniProt P02866); assay: ConA small-molecule binders, primary screen, artefact control for SMM control protein annotation, biochemical, small-molecule microarray, Alexa647 label, 635 nm (AID 1127); settings: ConA-A647 binding fluorescence, higher = more signal;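 further: z combines 667 nm emission intensity with signal-to-noise across three replicate slides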
Chain of Concanavalin-A (Canavalia ensiformis) (P02866 whole entry, looked up): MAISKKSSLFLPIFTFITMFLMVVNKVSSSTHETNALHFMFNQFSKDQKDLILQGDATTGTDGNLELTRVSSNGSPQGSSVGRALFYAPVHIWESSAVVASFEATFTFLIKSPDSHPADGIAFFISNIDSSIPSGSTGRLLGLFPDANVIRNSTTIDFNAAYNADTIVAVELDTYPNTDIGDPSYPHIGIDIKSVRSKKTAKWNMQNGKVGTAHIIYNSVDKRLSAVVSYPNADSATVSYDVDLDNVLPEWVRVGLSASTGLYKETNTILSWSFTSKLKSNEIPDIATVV

[9] = anti-His antibody binders, primary screen, artefact control for SMM control protein annotation, biochemical, small-molecule microarray, 635 nm fluorescence (AID 1128); settings: anti-His Alexa647 antibody binding, higher = more signal;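 further: score merges feature fluorescence with signal-to-noise for each printed compound spot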
[10] = system: Human papillomavirus type 1a E7 protein (residues 1-88); assay: HPV1a E7 small-molecule binders, primary screen, biochemical, small-molecule microarray, residues 1-88, 635 nm (AID 1129); settings: small-molecule microarray binding, fluorescence 635 nm; higher = more signal
[11] = biological target: Focal adhesion kinase 1 (Homo sapiens) (UniProt Q05397); assay: small-molecule microarray binders of FAK, primary screen, biochemical, 635/667 nm fluorescence, BSA, DTT (AID 1130); settings: PTK2 binding, 635 nm fluorescence, higher = more signal;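 further: composite of spot emission at 667 nm and signal to noise over triplicate slides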
Chain of Focal adhesion kinase 1 (Homo sapiens) (Q05397 whole entry, looked up): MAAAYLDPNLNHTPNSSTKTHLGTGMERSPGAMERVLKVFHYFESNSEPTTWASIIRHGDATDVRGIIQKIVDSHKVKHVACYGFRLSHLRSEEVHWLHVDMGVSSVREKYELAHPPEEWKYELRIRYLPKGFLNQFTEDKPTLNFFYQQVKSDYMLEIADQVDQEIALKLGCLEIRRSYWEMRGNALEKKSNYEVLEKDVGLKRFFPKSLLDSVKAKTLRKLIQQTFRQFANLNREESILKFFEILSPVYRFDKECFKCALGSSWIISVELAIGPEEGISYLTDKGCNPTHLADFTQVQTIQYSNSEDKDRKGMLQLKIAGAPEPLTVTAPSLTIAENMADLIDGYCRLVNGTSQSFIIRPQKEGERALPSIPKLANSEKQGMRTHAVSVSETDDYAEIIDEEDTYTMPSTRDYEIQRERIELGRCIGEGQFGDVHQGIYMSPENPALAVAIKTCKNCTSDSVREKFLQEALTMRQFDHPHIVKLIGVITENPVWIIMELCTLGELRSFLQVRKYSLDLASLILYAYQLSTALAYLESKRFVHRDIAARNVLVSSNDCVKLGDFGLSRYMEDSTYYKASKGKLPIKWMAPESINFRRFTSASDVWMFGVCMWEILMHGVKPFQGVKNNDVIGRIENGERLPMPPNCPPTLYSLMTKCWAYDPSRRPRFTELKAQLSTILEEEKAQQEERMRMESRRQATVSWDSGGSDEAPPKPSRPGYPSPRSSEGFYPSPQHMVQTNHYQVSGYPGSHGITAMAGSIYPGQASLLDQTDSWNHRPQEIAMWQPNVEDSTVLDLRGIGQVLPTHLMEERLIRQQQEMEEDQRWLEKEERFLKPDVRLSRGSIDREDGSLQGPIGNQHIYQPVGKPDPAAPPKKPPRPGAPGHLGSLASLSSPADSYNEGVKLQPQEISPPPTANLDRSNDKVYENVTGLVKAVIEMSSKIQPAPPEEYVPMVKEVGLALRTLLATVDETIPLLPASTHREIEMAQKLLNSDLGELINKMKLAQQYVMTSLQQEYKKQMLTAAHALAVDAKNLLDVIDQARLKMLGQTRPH

[12] = system: Fibrinogen (Alexa647-labelled); assay: fibrinogen binders on compound microarrays, profiling panel, artefact control for SMM control-protein annotation, biochemical, small-molecule microarray, 635/667 nm fluorescence (AID 1131); settings: fibrinogen-A647 binding fluorescence, higher = more signal;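 further: z-score merges 667 nm fluorescence with per-spot signal-to-noise over triplicate slides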
[13] = biological target: Follistatin (Homo sapiens) (UniProt P19883); assay: follistatin binders on small-molecule microarrays, primary screen, biochemical, small-molecule microarray, 635/667 nm fluorescence (AID 1132); settings: FST binding, 635 nm fluorescence, higher = more signal
Chain of Follistatin (Homo sapiens) (P19883 whole entry, looked up): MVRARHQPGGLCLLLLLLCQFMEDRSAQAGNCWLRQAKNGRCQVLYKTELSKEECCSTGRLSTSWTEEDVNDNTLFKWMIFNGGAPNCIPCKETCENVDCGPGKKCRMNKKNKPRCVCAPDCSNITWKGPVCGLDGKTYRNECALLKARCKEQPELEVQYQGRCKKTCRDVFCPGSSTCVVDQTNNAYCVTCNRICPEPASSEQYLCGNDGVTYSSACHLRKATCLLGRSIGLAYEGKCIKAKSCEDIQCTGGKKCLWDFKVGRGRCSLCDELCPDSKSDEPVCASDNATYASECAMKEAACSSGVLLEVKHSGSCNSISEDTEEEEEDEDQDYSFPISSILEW

[14] = biological target: Fibroblast growth factor 2 (Homo sapiens) (UniProt P09038); assay: FGF2 binders on small-molecule microarrays, primary screen, biochemical, small-molecule microarray, 635/667 nm fluorescence (AID 1133); settings: small-molecule microarray binding, FGF2, fluorescence 635/667; higher = more signal
Chain of Fibroblast growth factor 2 (Homo sapiens) (P09038 whole entry, looked up): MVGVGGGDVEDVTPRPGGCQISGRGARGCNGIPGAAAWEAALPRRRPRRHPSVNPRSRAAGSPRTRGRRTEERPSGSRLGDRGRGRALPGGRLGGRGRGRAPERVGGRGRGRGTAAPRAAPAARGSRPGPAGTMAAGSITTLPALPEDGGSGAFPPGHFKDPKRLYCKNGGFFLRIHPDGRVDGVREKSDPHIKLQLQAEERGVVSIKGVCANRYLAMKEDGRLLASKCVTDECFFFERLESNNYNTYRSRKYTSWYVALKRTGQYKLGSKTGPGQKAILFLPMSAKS

[15] = mitochondrial membrane potential change in A549 cells, profiling panel, cell-based, JC-1 fluorescence, basal, 24 h, 100 nL (AID 1138); settings: higher = more signal;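 further: A549 lung adenocarcinoma cells under basal conditions with no added stimulus; test concentration not given here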
Lefty1 = Lefty1 binders on small-molecule microarrays, primary screen, biochemical, small-molecule microarray, 635/667 nm fluorescence (AID 1139); settings: small-molecule microarray binding, fluorescence 635/667; higher = more signal
[16] = system: wheat germ agglutinin (Triticum aestivum), Alexa647-labelled; assay: wheat germ agglutinin binders on compound microarrays, profiling panel, artefact control for SMM control-protein annotation, biochemical, small-molecule microarray, 635/667 nm fluorescence (AID 1140); settings: WGA-A647 binding, 635 nm fluorescence, higher = more signal;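 further: score merges 667 nm feature emission with signal to noise over triplicate slides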
[17] = biological target: Luciferin 4-monooxygenase (Photinus pyralis) (UniProt P08659); assay: firefly luciferase enzyme inhibitors, primary screen, biochemical, luminescence, purified enzyme, 2006 set (AID 1141); settings: SteadyGlo luminescence, 30 min, higher = more signal, called active from +8 up or from −8 down;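 further: cell-free assay with purified firefly luciferase at 100 ng per well in PBS; test concentration not given here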
Chain of Luciferin 4-monooxygenase (Photinus pyralis) (P08659 whole entry, looked up): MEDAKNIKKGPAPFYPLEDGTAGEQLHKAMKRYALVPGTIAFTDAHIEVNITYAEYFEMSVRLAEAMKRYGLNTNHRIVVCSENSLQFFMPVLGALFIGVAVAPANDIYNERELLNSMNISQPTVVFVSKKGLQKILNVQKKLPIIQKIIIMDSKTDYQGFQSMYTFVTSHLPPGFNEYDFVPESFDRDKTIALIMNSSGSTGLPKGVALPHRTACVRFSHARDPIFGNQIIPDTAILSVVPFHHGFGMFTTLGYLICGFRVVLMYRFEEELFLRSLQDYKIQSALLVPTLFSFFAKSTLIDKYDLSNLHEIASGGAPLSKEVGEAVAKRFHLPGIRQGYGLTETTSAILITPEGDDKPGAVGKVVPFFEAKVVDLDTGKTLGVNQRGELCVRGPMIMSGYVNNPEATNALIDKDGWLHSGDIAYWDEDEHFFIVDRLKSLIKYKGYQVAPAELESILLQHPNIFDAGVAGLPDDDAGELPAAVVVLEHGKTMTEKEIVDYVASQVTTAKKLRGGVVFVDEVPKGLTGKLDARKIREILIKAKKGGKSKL

SMILES	composite z-score (Albumin (Bos taurus))	composite Z-score [1]	composite z-score [2]	composite z-score [3]	composite z-score [4]	composite z-score [5]	composite z-score [6]	composite z-score (Sam68 (KHDRBS1))	composite z-score [7]	composite z-score [8]	composite z-score [9]	composite z-score [10]	composite z-score [11]	composite z-score [12]	composite z-score [13]	composite z-score [14]	z-score [15]	composite z-score (Lefty1)	composite z-score [16]	z-score [17]
C=C[C@@H](COC(C)=O)N(Cc1ccc([N+](=O)[O-])cc1)S(=O)(=O)c1ccc(Br)cc1	0.812	0.181 (inactive)	-0.0647	-0.0089	0.448	0.432	0.442	0.573	0.241	1.11	1.6	1.17	0.079	0.958	0.631	0.54	1.6	0.321	1.09	-1.19 (inactive)
COc1ccc(CCNC(=O)[C@@H]2c3ccccc3C(=O)N(Cc3ccc(OC(F)(F)F)cc3)[C@H]2c2ccc(CO)cc2)cc1	0.59	-0.313 (inactive)	-0.0077	-0.0029	0.497	1.53	0.983	1.07	0.0372	0.485	1.66	0.901	0.658	0.0913	1.18	0.494	1.48	0.147	0.213	-0.243 (inactive)
COCCOC(=O)N1C(=O)[C@@]2(c3cc(C#CCCO)ccc31)[C@H](C(=O)NC[C@H](O)c1ccccc1)[C@H]1C(=O)O[C@H](c3ccccc3)[C@H](c3ccccc3)N1[C@@H]2c1ccc(O)cc1	0.508	-0.302 (inactive)	-0.0362	-0.115	0.568	0.813	0.16	0.053	-0.496	1.09	1.69	0.789	0.148	-0.134	1.09	0.837	-0.319	0.429	0.363	0.788 (inactive)
CCCCCN1CC=CC23O[C@@H]4C=CCOC(=O)[C@@H]4[C@H]2C(=O)N(CCCO)[C@@H]3C1=O (stereo not given in full)	1.02	1.01 (inactive)	-0.245	-0.155	0.851	2.39	0.937	1.28	-0.205	0.221	1.5	0.789	0.532	-1.05	0.105	-0.128	-0.483	0.632	-0.895	-0.0247 (inactive)
C=C(COC)C(=O)CC[C@H](OC(C)=O)c1cccc(OCCO)c1	-0.768	0.157 (inactive)	-0.165	-0.154	0.358	0.451	0.775	0.151	-0.298	-0.935	-0.704	-0.586	-0.138	-0.708	1.2	1.49	-0.37	-0.332	-1.16	-0.679 (inactive)
CCC(CC)C(O)C1C=CC2C(=O)N(c3ccccc3)C(=O)C2N1Nc1ccc(C#N)cc1 (stereo not given)	1.09	0.35 (inactive)	0.628	0.241	0.729	2.61	-0.266	1.3	0.158	1.23	1.74	1.27	0.813	0.991	0.816	-0.177	-0.111	0.0695	1.21	-0.27 (inactive)
C=C(COC)C(=O)CC[C@@H](OC(=O)c1cccnc1)c1ccc(CO)o1	0.158	0.509 (inactive)	-0.0362	-0.157	0.481	0.387	0.823	0.532	0.739	0.341	-0.131	0.0982	-0.111	0.39	1.18	1.46	0.217	0.911	-0.0265	-2.05 (inactive)
CC(C)c1ccc(NN2C(C(O)c3cccc(O)c3)C=CC3C(=O)N(c4ccccc4)C(=O)C32)cc1 (stereo not given)	1	1 (inactive)	0.374	0.0572	0.798	2.53	0.279	1.35	-0.678	1.14	1.16	1.25	0.781	0.992	1.35	-0.179	0.116	0.61	0.754	-0.824 (inactive)
